# Bioassay records from PubChem BioAssay.
# This excerpt belongs to a sample that is enriched for hits.
# KDM5B inh: inhibitors of human KDM5B histone demethylase. Q9UGL1. KDM5B demethylase, FDH-coupled NADH fluorescence (FDH is formaldehyde dehydrogenase). Potency, µM (doses to about 57.7 µM), actives largely listed as inhibitors. 220,000 tested, 2.6% active. AID 1347165; active means well fitted inhibition curve with a large enough effect; further: 0% is about no effect; nearly all actives have a fitted effect of over 70% in size
#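 Compound dilutions met 200 nM (final) KDM5BΔAP for 10 min at room temperature before substrate addition. The substrate mix held 12.5 µM H3K4me3 with cofactors 25 µM α-ketoglutarate and 50 µM Fe²⁺. NADH signal gain over 30 min defined activity.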
# Active calls of the source: *; i = inactive; + = active, no number; ! = a repeat was not active. Potency means the concentration at half of the fitted maximal effect.
SMILES,KDM5B inh
Cc1ccc(NC(=O)C(C#N)=C2CCC(C(C)(C)C)CC2)cc1 (configuration not stated),i
Cc1cccc([N+](=O)[O-])c1NC(=O)COc1ncnc2ccccc12,i
COCCNC(=O)c1cc2n(n1)CC(c1ccc(Br)cc1)OC2 (configuration not stated),i
O=C(NCc1csc(-c2cnccn2)n1)C1NCCc2[nH]cnc21 (configuration not stated),25µM*
CCC1Oc2ccc(NC(=O)C(C)C)cc2CN(Cc2ccccc2F)C1=O (configuration not stated),i
N#Cc1ccc(N2C[C@@H]3OCC(=O)N(CC4CCCCC4)[C@@H]3C2)nc1,35µM*
N#CC(C(=O)/C=C/c1ccccc1)C(=O)Nc1ccccc1Cl (configuration not stated),i
c1c[nH]c(-c2nc3ncccc3[nH]2)c1,141µM*!
Nc1nc(CN2CCN(C(=O)c3cccc(F)c3)CC2)nc2ccccc12,i
Cc1ccc(NC(=O)C2CCCCC2)cc1,i
CCCCCC(=O)Nc1ccc(-c2nc3cc(OC)ccc3o2)cc1,i
Cc1ccc(C)c(N2CCN(C(=O)Cn3cnc(S(=O)(=O)N4CCOCC4)c3)CC2)c1,i
Cc1nn(C(C)C)c(C)c1N,i
CC(C)Oc1ccccc1-c1cc(C(=O)O)c2ccccc2n1,i
CCN(CC)c1ccc(NC(=O)c2cnc3ccccc3n2)cc1,i
COc1ccc(NC(=O)Cn2ncc3ccccc3c2=O)cc1,i
CCN1C(=O)C2CC3(CCN(C(=O)CCc4c(C)nn(C)c4C)CC3)CN2C1=O (configuration not stated),i
CCc1ccc(-c2nc(C3CC(=O)N(c4ccc(OC)cc4)C3)no2)cc1 (configuration not stated),i
COc1ccc(-c2ccnc3nc(-c4ccccc4OC)nn23)cc1OC,28µM*
Cc1ccccc1C(=O)Nc1ccnn1C1CCN(Cc2cccnc2)CC1,i
CCN(C(=O)Cn1cccc1-c1nc(-c2ccc(OC)c(F)c2)no1)c1cccc(C)c1,28µM*
COc1ccc(-n2nc(C)c([C@H]3C=C[C@@H](OC(=O)Nc4ccc(Br)cc4)C3)c2C)cc1,i
CC(C(=O)N(C)C1(C#N)CCCCC1)N(C)CC(=O)Nc1cccc(F)c1 (configuration not stated),i
FC(F)(F)c1ccc(NC(=S)NC2CC2)cc1,i
Cc1ccc2c(C(=O)N3CCOCC3)cc(NC(=O)C(C)C)cc2n1,22µM*
SMILES,KDM5B inh
CCCCCCCCCCNC(=S)Nc1ccccc1,i
O=c1c2nccnc2nc(SCc2ccccc2F)n1Cc1ccc2c(c1)OCO2,i
CCONC(=O)C(C)Oc1cccc(C#N)c1 (configuration not stated),i
Cc1ccc(-c2cc3c(=O)n(CCNC(=O)c4nn(C)c5ccccc45)ccn3n2)c(C)c1,28µM*
CN(Cc1ccccc1)C(=O)c1cc(-c2ccccn2)nc2ccccc12,i
CN(C)c1ncc2c(n1)C(C)(C(=O)NCCCn1ccnc1)CCC2 (configuration not stated),35µM*
COc1cccc(C(=O)OCc2nc(N)c3ccccc3n2)c1,i
O=C(COc1ccccc1)N1CCc2c(n(Cc3cccnc3)n(-c3ccccc3)c2=O)C1,i
CC(C)NC(=O)c1nc(-c2ccc(Cl)nc2)c2cnccn12,+
CCCC(C)NC(=O)CN1CCN(c2oc(-c3ccco3)nc2C#N)CC1 (configuration not stated),i
CC1(COc2ccc3[nH]ccc3c2)COc2ccc(C(=O)NC3CC3)cc2N1 (configuration not stated),32µM*
COc1ccc2c(ccn2CC(=O)Nc2ccc3c(c2)OCO3)c1,i
FC(F)Sc1ccc(NC(=S)N(Cc2ccccc2)Cc2ccccc2)cc1,i
COC(=O)[C@@H]1Cc2c([nH]c3ccccc23)C(C)N1C(=O)c1ccccc1 (some centres not stated),i
CCn1c(CNC(=O)c2ccccc2OC)nnc1SCC(=O)c1ccc(OC)cc1,i
COc1ccc(SCCNC(=O)C2NCCc3[nH]cnc32)cc1 (configuration not stated),i
COc1ccc(NC(=O)C2CC(c3ccc(OC)c(OC)c3)=NO2)cc1 (configuration not stated),i
Cc1cn2nc(C(=O)NCc3ccccc3C)cc2c(N(C)Cc2ccccc2)n1,14µM*
COc1ccc(C2Cn3nnc(-c4nc(-c5ccc(F)cc5)no4)c3CO2)cc1 (configuration not stated),i
Cc1c(OCC(=O)OC(C)(C)C)ccc2c(-c3ccccc3)cc(=O)oc12,i
Cc1ccccc1-c1cc(O)c2c(c1)CN(C(=O)C1CCNCC1)CCO2,i
COC(=O)c1cc(C2CC2)nc2onc(-c3ccc(F)cc3)c12,i
CCOc1cccc(CN2CCC([C@@H]3CNC[C@H]3CO)CC2)c1,i
CC(C)(C)c1ccc(-c2csc(NC(=O)COCc3nc4ccccc4c(=O)[nH]3)n2)cc1,i
O=C(O)C/C(=C/c1ccc(Cl)cc1)c1nc2ccccc2s1,i
SMILES,KDM5B inh
O=C(NC1CCCc2ccccc21)c1cc2c(Cl)nc3ccccc3c2s1 (configuration not stated),i
CCOc1cc(/C=C/C(=O)c2ccc(C)cc2)cc(Br)c1O,i
CC(NC(=O)C1CCOCC1)C(=O)O (configuration not stated),i
COc1ccc(Cl)cc1-c1ccc2c(c1)C(=O)N1CCN(C(=O)CC3(CC(=O)O)CCCC3)C[C@H]1C(=O)N2,i
COc1cccc(NC(=O)c2ccc(-c3nnc4ccc(NC(=O)C5CCC5)cn34)cc2)c1,25µM*
CC1CCCN(C(=O)CSc2nnc(-c3ccccc3)o2)C1 (configuration not stated),i
CCn1c(CN2CCN(c3ccccc3)CC2)nc2c1c(=O)n(C)c(=O)n2C,i
O=C(Nc1cccc2cccnc12)NC12CC3CC(CC(C3)C1)C2,i
Cc1ccc(C2(O)CCN(CC(c3ccccc3)c3ccccc3)CC2)nc1,i
Cc1ccc(C(CC(=O)O)NC(=O)c2ccccc2C(F)(F)F)cc1 (configuration not stated),i
O=C1CN(Cc2ccc(-c3cnc4c(OCc5ccccc5)nccn34)cc2)CCN1,35µM*
COc1cc(OC)cc(-c2onc(C)c2C(=O)NCCOc2ccccc2)c1,i
COc1ccccc1N1CCCc2ncc(C(=O)Nc3ccccc3C)cc21,i
Cn1ccc(NC(=O)C2(C)CCCc3cnc(Nc4ccccc4)nc32)n1 (configuration not stated),i
COc1ccc2[nH]c3c(c2c1)CCN(C)C31CCN(C(=O)c2cccnc2)CC1,i
O=C(O)CCC(=O)N[C@H]1CCN2C(=O)c3cc(-c4ccc(Cl)cc4)ccc3NC(=O)[C@H]12,32µM*
COc1ccc(-c2cc(-c3ccc(N4CCOCC4)nc3)cn3cncc23)cn1,8.9µM*
O=c1c2cc(Cl)ccc2ncn1Cc1nc(-c2ccccc2)no1,i
COc1ccc2[nH]c(CNc3cc(C4CC(N)C4)nc(C)n3)cc2c1 (configuration not stated),20µM*
O=C(Nc1ccc(Cl)c(Cl)c1)c1ccc(-c2ccccc2)cc1,i
C[S+](=O)([O-])c1ccc(-c2nc(C(=O)NC3CC3)n3ccccc23)cc1,i
